Screening data from PubChem.
LDHA block = qHTS assay for inhibitors of human lactate dehydrogenase. L-lactate dehydrogenase A chain (Homo sapiens), P00338. purified LDHA, NADH/diaphorase-resazurin fluorescence; hits give low values. activity change, % (values are at about 110 or 230 µM). 480,000 tested, 0.15% active; in the data active = activity change below about -30%; inconclusive = mostly about -25% to -30%;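 note: plate controls were DMSO wells for no effect and wells without enzyme for full effect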
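Resorufin fluorescence (ex540/em590), read at 0 and 20 min after diaphorase/resazurin addition, reports the NADH left after a 5 min room-temperature reaction of 2 nM human LDH5 with 0.06 mM NADH and 0.2 mM pyruvate.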
RORgamma inh = qHTS for inhibitors of ROR gamma transcriptional activity; Nuclear receptor ROR-gamma (Mus musculus), P51450; Potency, µM (top dose mostly 53.6 µM), for the others: at the highest dose activity change, negative = inhibition, hits mostly inhibitors; AID 2551, 2010; 310,000 tested, 5.4% active; Drosophila S2 Gal4-RORgamma UAS-luciferase reporter, 20 h; note: potency is the fitted concentration of half-maximal effect; nearly all actives have a fitted effect of over 60% in size
Target sequence (P51450 whole entry, looked up, the tested form may be a part): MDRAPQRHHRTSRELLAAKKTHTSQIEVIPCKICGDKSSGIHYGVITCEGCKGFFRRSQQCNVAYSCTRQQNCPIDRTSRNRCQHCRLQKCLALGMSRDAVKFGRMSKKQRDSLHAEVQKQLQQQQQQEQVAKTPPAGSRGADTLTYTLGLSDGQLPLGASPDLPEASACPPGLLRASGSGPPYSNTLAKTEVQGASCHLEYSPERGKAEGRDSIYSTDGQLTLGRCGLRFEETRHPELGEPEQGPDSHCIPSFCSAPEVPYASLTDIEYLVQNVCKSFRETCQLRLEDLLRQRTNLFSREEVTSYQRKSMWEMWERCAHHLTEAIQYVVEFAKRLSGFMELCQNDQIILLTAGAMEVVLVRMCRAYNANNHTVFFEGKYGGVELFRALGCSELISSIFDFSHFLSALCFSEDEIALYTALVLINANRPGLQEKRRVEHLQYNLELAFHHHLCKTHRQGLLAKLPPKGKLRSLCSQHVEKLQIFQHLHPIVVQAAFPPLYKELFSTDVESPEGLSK
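Luminescence from a UAS-regulated Photinus luciferase reporter in stably transfected Drosophila Schneider cells is measured; decreased signal marks ROR gamma inhibition. Fusion expression is induced by 700 uM copper sulfate for 20 hr.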
DT40 TDP1 no CPT = qHTS for Inhibitors of human tyrosyl-DNA phosphodiesterase 1 (TDP1): qHTS in cells in absence of CPT; 420,000 tested, 15% active; DT40 Tdp1-/- hTDP1 cells, no CPT, ATP luminescence, 48 h; AID 686978, 2013; Potency, µM (series often up to 46.2 µM), for inactives: at the top dose activity change, negative = growth inhibition, most hits filed as inhibitors; note: potency is the fitted concentration of half-maximal effect; nearly all actives have a fitted effect of over 55% in size
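Luminescent ATP content (CellTiter-Glo) served as the growth readout. Knockout chicken DT40 cells expressing human TDP1 were exposed to compounds without camptothecin for a minimum 48 hr at 37 °C.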
IL-1B inflam inh = qHTS for Inhibitors of Inflammasome Signaling: IL-1-beta AlphaLISA Primary Screen; THP-1 LPS/ATP IL-1B secretion, AlphaLISA, 16 h; hits give low values; AID 743279, 2014; 360,000 tested, 4.7% active; activity change, % at 57.5 µM; in the data active = activity change below about -50%; inconclusive = mostly about -30% to -49%
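THP-1 cells pretreated 1 hr with compounds (up to 57.5 uM final), then stimulated with LPS (250 ng/mL final) plus ATP (1.25 mM final); secreted IL-1B measured by AlphaLISA after 16 hr, decreased signal indicating inhibition.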
VP16 counter = VP16 counterscreen qHTS for inhibitors of ROR gamma transcriptional activity; Drosophila S2 Gal4-VP16 UAS-luciferase, luminescence, 20 h; Potency, µM (doses to about 53.6 µM), inactives show at the highest dose activity, negative = inhibition, usual class: inhibitors; 310,000 tested, 3.5% active; AID 2546, 2010;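 note: Gal4-VP16 expression switched on by copper sulfate through the metallothionein promoter; potency is the fitted concentration of half-maximal effect; nearly all actives have a fitted effect of over 50% in size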
TDP1 cell CPT = qHTS for Inhibitors of human tyrosyl-DNA phosphodiesterase 1 (TDP1): qHTS in cells in presence of CPT | AID 686979, 2013 | 420,000 tested, 12% active | chicken DT40 Tdp1-/-;hTDP1 cells + 20 nM CPT, ATP luminescence, 48 h | Potency, µM (series often up to 46.2 µM), inactives show at the top dose activity change, negative = growth inhibition, hits mostly inhibitors; note: potency is the fitted concentration of half-maximal effect; nearly all actives have a fitted effect of over 55% in size
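Chicken DT40 Tdp1-/- cells complemented with human TDP1, 400 cells/well, exposed to compounds plus 20 nM camptothecin for at least 48 h at 37 C; viability read as ATP content by CellTiter-Glo luminescence.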
* hit, by the source's call; ? = inconclusive; . = no result shown; ! = not confirmed by another sample; [ ] = dose if it differs, or a comment. The list is not random: actives were taken first. Their share in the collection is about 18%. Unless noted, calls come from the whole dose curve; as a rule, active = well fitted curve in the direction sought with a large enough effect; inconclusive = small, poorly fitted or top-dose-only effect, or another doubt; inactive = no such curve, though single readings can be large; an effect the other way counts as inactive or inconclusive. Unless noted, % is set by controls: 0 for no effect and ±100 for the full control effect.

SMILES	LDHA block	RORgamma inh	DT40 TDP1 no CPT	IL-1B inflam inh	VP16 counter	TDP1 cell CPT
CCN(CC)C(=O)Oc1ccc2cc(-c3ccccc3)c(=O)oc2c1	8.5	.	.	.	.	.
CC(=O)Nc1ccc(C(=O)CSc2nnc(-c3ccccc3F)n2CCc2ccccc2)cc1	-4.6	.	13µM*	8.0	.	?
Cc1ccc(C(=O)NCCc2cccc(Cl)c2)cc1[N+](=O)[O-]	1.1	?	20.6µM*	-56.5*	7.2%	20.6µM*
COc1ccc2c(c1)c(/C=N/Nc1nc3ccccc3[nH]1)c(C)n2C	1.7	3.55µM*	?	-97.7*	15.8µM*	20.6µM*
Cc1cc(NNC(=O)c2cccc(C(F)(F)F)c2)nc2c1c(C)nn2C	-2.7	-28.8%	5.8µM*	-1.9	?	10.3µM*
CC(=O)Nc1ccc(S(=O)(=O)NCCc2csc3nc(-c4cccc(C)c4)nn23)cc1	-8.2	.	20.6µM*	.	.	?
CSCCC(NC(=O)c1ccc(Cl)cc1Cl)C(=O)Nc1cccc(C(C)=O)c1 (stereo unspecified)	-2.3	.	.	.	.	.
O=S(=O)(Nc1cccc2ncccc12)c1cccc(C(F)(F)F)c1	1.7	.	9.2µM*	47.3	.	?
Cc1nc(C)c(-c2csc(Nc3ccc(S(N)(=O)=O)cc3)n2)s1	0.1	?	?	-58.9*	-7.1%	?
COCCNC(=O)Nc1ccc2c(c1)N(C)C(=O)c1ccccc1S2	-9.8	16.6%	-11.8%	-1.5	-10.4%	9.5%
CC(C)N(C(=O)Cn1cc(SCC(=O)Nc2ccccc2F)c2ccccc21)C(C)C	4.1	.	13µM*	.	.	?
COc1ccc(Nc2c(-c3ccc(C)cc3)nc3cnccn23)cc1	3.2	4.2%	?	19.0	11.8%	?
Clc1cccc(CSc2cccc3cccnc23)c1	1.8	.	.	.	.	.
CC(C)c1ccc(CN2CCC(C)(Oc3ccc(Cl)cc3)C2)cc1 (stereo unspecified)	-0.2	.	?	1.3	.	?
O=C(c1ccc(COc2ccccc2Br)cc1)N1CCCCC1	3.1	1.5%	16.4µM*	-58.3*	-4.9%	14.6µM*
O=C(Nc1cccc(F)c1)c1ccccc1-c1ccccc1	-6.7	-10.3%	4.1%	-14.0	-3.6%	?
O=C(C1CCCN(S(=O)(=O)c2cnc[nH]2)C1)N1CCN(c2ccc(Cl)cc2)CC1 (stereo unspecified)	0.6	?	18.4µM*	12.5	-1.0%	13µM*
COc1ccc(OC)c(/C=C/c2cc3ccccc3c[n+]2C)c1	-11.1	.	2µM*	.	.	2.82µM*
COc1ccccc1/C=C/C=N/n1c(C2CCCCC2)n[nH]c1=S	-1.5	1.41µM*	16.4µM*	-3.5	2.51µM*	?
CCOc1ccc(NC(=O)Cn2ncc3ccccc3c2=O)cc1	-0.4	.	.	.	.	.
CCC1c2ccsc2CCN1C(=O)COc1ccc2ccc(=O)oc2c1 (stereo unspecified)	-11.5	.	.	.	.	.
S=C(NCCc1c[nH]c2ccccc12)NC1CCCCC1	-1.1	14.1µM*	?	-52.0*	-26.0%	?
Cc1nc(Cl)sc1C(=O)Nc1cccc(Cl)c1	-4.4	-10.8%[1.91 µM]	-0.8%	-56.2*	-14.9%	-20.2%
CCn1c(=O)c(C(=O)Nn2c(C)nc3ccccc3c2=O)c(O)c2ccccc21	?	-12.6%	?	29.6	-1.0%	16.4µM*
COc1ccccc1NC(=O)Cc1cnc(-n2cccc2)s1	7.7	.	.	.	.	.
SMILES	LDHA block	RORgamma inh	DT40 TDP1 no CPT	IL-1B inflam inh	VP16 counter	TDP1 cell CPT
Cc1nn(C)c(C(=O)NNC(=S)Nc2ccc(F)cc2)c1[N+](=O)[O-]	2.4	7.94µM*	-4.2%	0.0	?	-5.1%
Cc1ccc(NC(=O)C(c2ccccc2)c2ccccc2)nc1	2.1	-5.6%	?	-8.5	4.4%	20.6µM*
Cc1nnc(-c2ccco2)c2cn(-c3cccc(Br)c3)nc12	-4.2	3.4%	23.1µM*	.	-7.1%	?
COc1cccc(-c2ncc3ccccc3c2COC(=O)c2ccc(Br)cc2)c1	0.6	.	?	11.6	.	-26.9%
CCN(CC)CCN(Cc1cc2ccc(C)c(C)c2[nH]c1=O)C(=S)NCc1ccco1	-5.4	14.9%	?	.	-1.1%	?
Cc1ccc(Nc2nc(NCCCN3CCOCC3)nc(N)c2[N+](=O)[O-])cc1C	1.0	-13.0%	18.4µM*	-2.9	-13.0%	?
N#CC1=C(SCC(=O)NC2CCCCC2)NC(=O)CC1c1ccco1 (stereo unspecified)	7.9	0.4%	-16.9%	-3.8	8.9%	?
CCOc1ccc(-n2c(SCC(N)=O)nc3c([nH]c4ccccc43)c2=O)cc1	2.0	-16.1%	?	52.5	-1.1%	13µM*
Cn1nc(C(=O)Nc2ncc(Cc3ccc(Cl)cc3)s2)ccc1=O	-0.5	.	.	.	.	.
O=C(c1cccs1)N1CCN(Cc2ccccc2)CC1	-8.7	-5.6%	-3.3%	-17.2	-14.4%	-1.0%
Cc1c(C(=O)Nc2ccc(Br)cc2F)oc2ccc(S(=O)(=O)N3CCC4(CC3)OCCO4)cc12	-2.3	.	?	.	.	-15.6%
Cc1nnc(NC(=O)c2csc(NC3CCCC3)n2)s1	-1.5	.	.	.	.	.
COc1ccc(C(=O)NC(=S)Nc2ccc(N3CCN(C(C)=O)CC3)cc2)cc1[N+](=O)[O-]	-6.3	?	?	-1.2	17.8µM*	-28.9%
CC(C)C(=O)NC(=S)Nc1ccc(S(=O)(=O)N(C)Cc2ccccc2)cc1	1.7	14.1µM*	18.4µM*	19.2	?	?
CCOc1ccc(-n2c(SCC(=O)Nc3cc(C)on3)nc3c([nH]c4ccccc43)c2=O)cc1	-2.4	?	-29.9%	109.5	5.9%	?
COc1ccccc1N1CCN(c2cc(=O)n(Cc3ccc(F)cc3)c(=O)[nH]2)CC1	-3.7	25.5%	4.61µM*	32.4	-10.6%	3.66µM*
O=C(O)C(CO)NS(=O)(=O)c1ccc(Br)cc1 (stereo unspecified)	-2.4	.	.	.	.	.
CCC(CC)C(=O)Nc1nc(-c2ccc3c(c2)CCN3C(=O)C2CC2)c(C)s1	-8.4	-21.7%	23.1µM*	48.9	-20.7%	?
Cc1c(Cl)ccc2c(C(=O)NC3CCCCC3)cc(-c3ccccc3)nc12	0.5	.	.	.	.	.
Oc1cc2ccccc2cc1-c1n[nH]c(=S)n1Cc1ccco1	1.8	12.6µM*	3.7%	-4.0	-3.9%	-22.5%
